From the supplement of paper PMC10849652
Of roughly 8,800 targets only a part is listed; those with a hit were picked by preference. About 0.5% of all pairs of compound and target were hits.

Assays:
Test in all cases: log2 fold change, soluble protein after heating vs DMSO (PISA); higher = thermal stabilisation; K562 lysate, 10 uM; active = over 0.2 and 3.5 SD of the protein, either way, in both replicates (recomputed)
nilotinib = compound: Cc1cn(-c2cc(NC(=O)c3ccc(C)c(Nc4nccc(-c5cccnc5)n4)c3)cc(C(F)(F)F)c2)cn1 [nilotinib]
How it was run: (§1)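 Pellets of K562 cells were dounce-homogenised in PBS pH 7.4 with 1 mM MgCl2, and the crude extract was held at 1 mg/mL protein for a 30 min treatment with 10 μM compound. Aliquots were heated for 3 min over 48°C-58°C and pooled before NP-40 was added to 0.5% at 4°C. The supernatant from 21,000xg for 90 min was quantified by TMTpro 16plex LC-MS/MS with channel sums equalised. Values are reported from duplicates as log-two fold change in thermal stability relative to solvent controls.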

[1] = compound: Cc1nc(Nc2n[nH]c3c2CN(C(=O)N[C@H](CN(C)C)c2ccccc2)C3(C)C)c2sccc2n1
How it was run: as §1

dasatinib = compound: Cc1nc(Nc2ncc(C(=O)Nc3c(C)cccc3Cl)s2)cc(N2CCN(CCO)CC2)n1 [dasatinib]
How it was run: as §1

[2] = compound: Cc1ncc(-c2ccnc(Nc3ccc(S(C)(=O)=O)cc3)n2)n1C(C)C
How it was run: as §1

[3] = compound: Cn1cc(-c2ccc3c(c2)CCN3C(=O)Cc2cccc(C(F)(F)F)c2)c2c(N)ncnc21
How it was run: as §1

quisinostat = compound: Cn1cc(CNCC2CCN(c3ncc(C(=O)NO)cn3)CC2)c2ccccc21 [quisinostat]
How it was run: as §1

tipifarnib = compound: Cn1cncc1[C@@](N)(c1ccc(Cl)cc1)c1ccc2c(c1)c(-c1cccc(Cl)c1)cc(=O)n2C [tipifarnib]
How it was run: as §1

[4] = compound: NC(=O)Nc1cc(-c2cccc(F)c2)sc1C(=O)N[C@H]1CCCNC1
How it was run: as §1

[5] = compound: NC(=O)c1cnc(N[C@@H]2CCCC[C@@H]2N)nc1Nc1cccc(-n2nccn2)c1
How it was run: as §1

[6] = compound: NC1(c2ccc(-c3nc4ccn5c(=O)[nH]nc5c4cc3-c3ccccc3)cc2)CCC1
How it was run: as §1

[7] = compound: NCC(=O)Nc1ccc(-n2nc(C(F)(F)F)cc2-c2ccc3c(ccc4ccccc43)c2)cc1
How it was run: as §1

vorinostat = compound: O=C(CCCCCCC(=O)Nc1ccccc1)NO [vorinostat]
How it was run: as §1

silmitasertib = compound: O=C(O)c1ccc2c(c1)nc(Nc1cccc(Cl)c1)c1ccncc12 [silmitasertib]
How it was run: as §1

[8] = compound: O=C1NC(=O)C(c2cnc3ccccn23)=C1c1cn2c3c(cc(F)cc13)CN(C(=O)N1CCCCC1)CC2
How it was run: as §1

entospletinib = compound: c1cn2cc(-c3ccc4cn[nH]c4c3)nc(Nc3ccc(N4CCOCC4)cc3)c2n1 [entospletinib]
How it was run: as §1

Measured: log2 fold change

MMS22L (UniProt Q6ZRQ5)
active: vorinostat -0.508
inactive: nilotinib 0.033 | [1] 0 | dasatinib 0.026 | [2] -0.015 | [3] -0.007 | quisinostat -0.086 | tipifarnib -0.013 | [4] 0.041 | [5] -0.03 | [6] -0.06 | [7] 0.022 | silmitasertib 0.016 | [8] 0.138 | entospletinib 0.069

KNL1 (UniProt Q8NG31)
inactive: nilotinib 0.011 | [1] -0.004 | dasatinib -0.014 | [2] 0.02 | [3] 0.012 | quisinostat -0.048 | tipifarnib -0.06 | [4] 0.023 | [5] 0.024 | [6] -0.001 | [7] 0.022 | silmitasertib -0.003 | [8] -0.009 | entospletinib -0.011
active: vorinostat -0.254

LDAH isoform 2 (UniProt Q9H6V9)
Chain of UniProt Q9H6V9 (Q9H6V9 whole entry, looked up): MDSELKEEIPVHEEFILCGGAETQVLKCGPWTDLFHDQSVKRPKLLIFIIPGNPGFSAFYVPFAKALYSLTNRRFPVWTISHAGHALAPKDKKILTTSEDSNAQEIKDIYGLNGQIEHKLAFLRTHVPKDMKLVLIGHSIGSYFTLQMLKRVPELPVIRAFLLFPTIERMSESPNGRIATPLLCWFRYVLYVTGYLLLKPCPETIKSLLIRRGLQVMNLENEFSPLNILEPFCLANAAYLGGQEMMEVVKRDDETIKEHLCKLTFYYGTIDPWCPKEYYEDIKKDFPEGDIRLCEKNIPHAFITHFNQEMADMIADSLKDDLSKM
active: [6] 0.307
inactive: nilotinib -0.062 | [1] 0.023 | dasatinib -0.071 | [2] -0.003 | [3] 0.017 | quisinostat -0.022 | tipifarnib -0.077 | [4] 0.037 | [5] -0.009 | [7] -0.017 | vorinostat -0.13 | silmitasertib 0.064 | [8] 0.033 | entospletinib -0.029

KLHL36 (UniProt Q8N4N3)
inactive: nilotinib 0.012 | [1] -0.104 | dasatinib -0.021 | [2] 0.027 | [3] 0.049 | quisinostat 0.043 | tipifarnib 0.067 | [4] 0.007 | [5] -0.023 | [6] -0.014 | [7] 0.059 | vorinostat -0.161 | silmitasertib 0.082 | [8] -0.037 | entospletinib -0.006

KMT2A isoform 3 (UniProt Q03164)
inactive: nilotinib 0.098 | dasatinib 0.017 | [2] 0.154 | [3] 0.056 | quisinostat -0.156 | tipifarnib -0.178 | [4] 0.032 | [5] 0.133 | [6] -0.037 | [7] 0.046 | vorinostat 0.101 | silmitasertib 0.012 | [8] 0.066 | entospletinib -0.034
active: [1] -0.428

KLC4 isoform 3 (UniProt Q9NSK0)
inactive: nilotinib -0.023 | [1] 0.047 | dasatinib -0.013 | [2] 0.089 | [3] 0.048 | quisinostat -0.018 | tipifarnib -0.015 | [4] 0.01 | [5] 0.021 | [6] -0.003 | [7] 0.01 | silmitasertib 0.009 | [8] -0.041 | entospletinib -0.006
active: vorinostat -0.557

MED13L (UniProt Q71F56)
inactive: nilotinib 0.06 | [1] -0.056 | dasatinib 0.017 | [2] 0.032 | [3] 0.045 | quisinostat -0.055 | tipifarnib -0.012 | [4] 0.069 | [5] 0.014 | [6] 0.015 | [7] -0.057 | silmitasertib 0.017 | [8] 0.017 | entospletinib -0.052
active: vorinostat -0.253

LZTR1 (UniProt Q8N653)
Chain of UniProt Q8N653 (Q8N653 whole entry, looked up): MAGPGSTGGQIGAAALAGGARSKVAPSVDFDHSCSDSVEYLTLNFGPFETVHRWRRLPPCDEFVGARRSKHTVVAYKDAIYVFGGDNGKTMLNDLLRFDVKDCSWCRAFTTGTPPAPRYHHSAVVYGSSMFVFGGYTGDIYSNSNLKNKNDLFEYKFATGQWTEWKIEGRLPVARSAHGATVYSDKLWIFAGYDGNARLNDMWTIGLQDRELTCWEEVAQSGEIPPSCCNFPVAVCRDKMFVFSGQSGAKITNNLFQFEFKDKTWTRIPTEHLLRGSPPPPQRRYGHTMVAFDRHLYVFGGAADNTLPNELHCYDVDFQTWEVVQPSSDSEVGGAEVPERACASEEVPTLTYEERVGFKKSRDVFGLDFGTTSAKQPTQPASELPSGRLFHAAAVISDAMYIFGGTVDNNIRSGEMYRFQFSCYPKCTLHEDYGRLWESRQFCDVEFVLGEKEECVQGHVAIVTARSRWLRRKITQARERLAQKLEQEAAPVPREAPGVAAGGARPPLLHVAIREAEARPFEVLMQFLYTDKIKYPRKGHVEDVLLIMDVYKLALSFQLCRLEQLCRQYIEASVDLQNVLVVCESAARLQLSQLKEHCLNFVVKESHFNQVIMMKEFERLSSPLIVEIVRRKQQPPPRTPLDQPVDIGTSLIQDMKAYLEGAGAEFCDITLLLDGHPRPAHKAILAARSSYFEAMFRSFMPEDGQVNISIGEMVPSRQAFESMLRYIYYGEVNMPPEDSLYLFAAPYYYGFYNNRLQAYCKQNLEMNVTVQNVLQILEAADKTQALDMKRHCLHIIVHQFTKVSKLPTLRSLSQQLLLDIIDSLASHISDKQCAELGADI
active: vorinostat -0.472
inactive: nilotinib 0.016 | [1] 0.014 | dasatinib -0.063 | [2] -0.068 | [3] 0.008 | quisinostat -0.029 | tipifarnib -0.036 | [4] 0.099 | [5] -0.033 | [6] -0.019 | [7] -0.022 | silmitasertib 0.005 | [8] 0.013 | entospletinib 0.055

MLST8 (UniProt Q9BVC4)
Chain of UniProt Q9BVC4 (Q9BVC4 whole entry, looked up): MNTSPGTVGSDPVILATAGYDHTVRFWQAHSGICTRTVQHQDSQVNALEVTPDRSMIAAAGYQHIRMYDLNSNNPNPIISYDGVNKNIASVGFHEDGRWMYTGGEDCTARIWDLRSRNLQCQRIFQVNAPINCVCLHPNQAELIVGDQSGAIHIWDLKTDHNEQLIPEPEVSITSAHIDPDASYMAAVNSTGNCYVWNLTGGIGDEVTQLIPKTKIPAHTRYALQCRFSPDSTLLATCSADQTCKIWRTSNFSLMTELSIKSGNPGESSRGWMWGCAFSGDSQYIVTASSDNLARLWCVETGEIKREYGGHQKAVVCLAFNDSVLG
inactive: nilotinib -0.011 | [1] -0.006 | dasatinib 0.046 | [2] 0.079 | [3] -0.041 | quisinostat -0.058 | tipifarnib 0.076 | [4] 0.043 | [5] -0.065 | [6] -0.067 | [7] 0.006 | silmitasertib 0.104 | [8] 0.046 | entospletinib 0.043
active: vorinostat -0.357

LRPPRC (UniProt P42704)
active: vorinostat -0.259
inactive: nilotinib -0.019 | [1] -0.004 | dasatinib -0.062 | [2] 0.012 | [3] 0.056 | quisinostat -0.003 | tipifarnib -0.027 | [4] 0.052 | [5] 0.047 | [6] 0.004 | [7] -0.004 | silmitasertib 0.072 | [8] 0.023 | entospletinib 0.035

LRIF1 (UniProt Q5T3J3)
Chain of UniProt Q5T3J3 (Q5T3J3 whole entry, looked up): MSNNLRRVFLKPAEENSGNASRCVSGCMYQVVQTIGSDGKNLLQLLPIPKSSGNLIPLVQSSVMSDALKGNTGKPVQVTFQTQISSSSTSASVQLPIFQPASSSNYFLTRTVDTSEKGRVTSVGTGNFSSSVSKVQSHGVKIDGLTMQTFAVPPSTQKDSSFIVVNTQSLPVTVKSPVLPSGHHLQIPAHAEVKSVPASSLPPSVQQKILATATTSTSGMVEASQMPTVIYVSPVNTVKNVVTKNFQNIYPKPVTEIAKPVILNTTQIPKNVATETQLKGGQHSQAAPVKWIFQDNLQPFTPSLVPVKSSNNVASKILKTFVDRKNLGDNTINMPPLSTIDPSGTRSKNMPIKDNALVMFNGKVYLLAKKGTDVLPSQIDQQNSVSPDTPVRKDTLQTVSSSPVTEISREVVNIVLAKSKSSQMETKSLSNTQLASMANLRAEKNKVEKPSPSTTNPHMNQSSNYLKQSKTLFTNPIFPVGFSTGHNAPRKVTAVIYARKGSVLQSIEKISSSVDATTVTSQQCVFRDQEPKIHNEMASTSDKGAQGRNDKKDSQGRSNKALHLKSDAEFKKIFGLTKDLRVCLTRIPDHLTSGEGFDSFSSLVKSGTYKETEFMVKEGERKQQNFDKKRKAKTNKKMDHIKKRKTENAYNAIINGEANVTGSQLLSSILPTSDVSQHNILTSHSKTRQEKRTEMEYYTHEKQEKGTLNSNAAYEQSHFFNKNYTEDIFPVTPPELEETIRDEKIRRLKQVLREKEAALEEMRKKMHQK
inactive: nilotinib -0.147 | [1] 0.086 | dasatinib 0.047 | [2] 0.022 | [3] -0.011 | quisinostat 0 | tipifarnib 0.057 | [4] -0.008 | [5] -0.163 | [6] -0.056 | [7] 0.079 | vorinostat 0.082 | silmitasertib -0.11 | [8] -0.024 | entospletinib 0.001

MOSPD2 (UniProt Q8NHP6)
Chain of UniProt Q8NHP6 (Q8NHP6 whole entry, looked up): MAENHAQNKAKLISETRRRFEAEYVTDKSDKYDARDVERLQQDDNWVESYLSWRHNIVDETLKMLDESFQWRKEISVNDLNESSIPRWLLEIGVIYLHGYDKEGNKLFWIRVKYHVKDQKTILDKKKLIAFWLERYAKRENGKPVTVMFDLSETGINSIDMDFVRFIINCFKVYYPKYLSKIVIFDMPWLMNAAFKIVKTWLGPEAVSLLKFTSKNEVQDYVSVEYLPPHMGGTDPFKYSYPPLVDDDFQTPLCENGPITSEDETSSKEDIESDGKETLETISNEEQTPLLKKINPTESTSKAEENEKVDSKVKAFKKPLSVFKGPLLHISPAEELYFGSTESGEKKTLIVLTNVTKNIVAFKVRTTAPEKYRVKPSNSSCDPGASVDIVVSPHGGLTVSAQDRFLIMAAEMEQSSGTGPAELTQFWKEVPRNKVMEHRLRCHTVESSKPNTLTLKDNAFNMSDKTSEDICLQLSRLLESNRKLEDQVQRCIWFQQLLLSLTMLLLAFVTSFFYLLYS
inactive: nilotinib 0.054 | [1] -0.146 | dasatinib 0.006 | [2] -0.009 | [3] 0.015 | quisinostat -0.096 | tipifarnib 0.089 | [4] -0.034 | [5] -0.043 | [6] -0.026 | vorinostat 0.039 | silmitasertib 0.071 | [8] -0.02 | entospletinib -0.074
active: [7] -0.364

MAPK14 isoform 2 (UniProt Q16539)
Chain of UniProt Q16539 (Q16539 whole entry, looked up): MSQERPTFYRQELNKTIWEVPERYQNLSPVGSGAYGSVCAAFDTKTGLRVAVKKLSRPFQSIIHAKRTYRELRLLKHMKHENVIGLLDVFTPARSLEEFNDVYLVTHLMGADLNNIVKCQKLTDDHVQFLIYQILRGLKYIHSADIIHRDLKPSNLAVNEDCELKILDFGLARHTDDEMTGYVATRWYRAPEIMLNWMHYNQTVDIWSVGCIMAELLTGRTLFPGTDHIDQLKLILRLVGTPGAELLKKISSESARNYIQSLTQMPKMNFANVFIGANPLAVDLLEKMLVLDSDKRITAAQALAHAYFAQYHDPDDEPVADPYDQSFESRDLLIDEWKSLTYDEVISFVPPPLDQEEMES
inactive: nilotinib 0.523 | [1] 0.041 | [2] 0.037 | [3] 0.033 | quisinostat -0.031 | tipifarnib -0.039 | [4] -0.035 | [5] 0.076 | [6] -0.018 | [7] -0.06 | vorinostat -0.328 | silmitasertib 0.291 | [8] -0.092 | entospletinib -0.015
active: dasatinib 0.879

MAP2K4 isoform 2 (UniProt P45985)
Chain of UniProt P45985 (P45985 whole entry, looked up): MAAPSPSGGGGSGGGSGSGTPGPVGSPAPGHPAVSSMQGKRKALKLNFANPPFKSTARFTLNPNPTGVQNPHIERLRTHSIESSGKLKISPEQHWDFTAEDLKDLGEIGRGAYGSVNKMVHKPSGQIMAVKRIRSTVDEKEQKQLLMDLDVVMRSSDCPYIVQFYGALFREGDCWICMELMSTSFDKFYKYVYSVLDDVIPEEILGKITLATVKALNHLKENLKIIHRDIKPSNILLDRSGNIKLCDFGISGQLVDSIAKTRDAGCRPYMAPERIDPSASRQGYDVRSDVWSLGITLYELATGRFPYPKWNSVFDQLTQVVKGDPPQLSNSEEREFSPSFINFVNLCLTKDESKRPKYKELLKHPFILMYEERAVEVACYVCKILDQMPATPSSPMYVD
inactive: nilotinib -0.013 | [1] 0.052 | dasatinib -0.014 | [2] 0.248 | [3] 0.046 | quisinostat -0.112 | tipifarnib -0.023 | [4] 0.019 | [5] 0.063 | [6] 0 | [7] -0.119 | vorinostat -0.216 | silmitasertib 0.023 | [8] 0.013 | entospletinib 0.028

LSS (UniProt P48449)
inactive: nilotinib 0.042 | [1] 0.001 | dasatinib 0.016 | [2] -0.025 | [3] 0.047 | quisinostat -0.022 | tipifarnib -0.065 | [4] 0.003 | [5] 0.083 | [6] 0.092 | [7] -0.042 | vorinostat 0.049 | silmitasertib -0.039 | [8] -0.014 | entospletinib -0.043

MPP1 (UniProt Q00013)
Chain of UniProt Q00013 (Q00013 whole entry, looked up): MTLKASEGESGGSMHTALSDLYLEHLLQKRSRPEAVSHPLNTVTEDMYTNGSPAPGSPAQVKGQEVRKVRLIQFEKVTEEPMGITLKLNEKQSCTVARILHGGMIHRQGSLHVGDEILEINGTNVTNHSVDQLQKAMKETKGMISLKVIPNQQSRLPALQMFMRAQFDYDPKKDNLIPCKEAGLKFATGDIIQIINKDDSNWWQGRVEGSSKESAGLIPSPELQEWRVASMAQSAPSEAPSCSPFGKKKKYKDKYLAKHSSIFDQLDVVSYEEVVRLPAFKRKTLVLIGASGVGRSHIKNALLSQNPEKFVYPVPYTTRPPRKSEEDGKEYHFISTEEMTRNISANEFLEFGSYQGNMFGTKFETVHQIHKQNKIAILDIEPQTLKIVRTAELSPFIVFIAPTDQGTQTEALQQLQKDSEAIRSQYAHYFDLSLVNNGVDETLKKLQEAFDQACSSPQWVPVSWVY
active: vorinostat -0.297
inactive: nilotinib -0.017 | [1] -0.014 | dasatinib -0.011 | [2] 0.011 | [3] 0.007 | quisinostat 0.017 | tipifarnib 0 | [4] 0.024 | [5] 0.017 | [6] 0 | [7] 0.012 | silmitasertib 0.02 | [8] 0.024 | entospletinib 0.007

MMS19 isoform 8 (UniProt Q96T76)
inactive: nilotinib -0.014 | [1] 0.019 | dasatinib -0.043 | [2] 0.018 | [3] -0.011 | quisinostat -0.056 | tipifarnib -0.002 | [4] 0.053 | [5] 0.014 | [6] 0.004 | [7] 0.057 | silmitasertib 0.054 | [8] 0.029 | entospletinib 0.024
active: vorinostat -0.372

KNOP1 (UniProt Q1ED39)
Chain of UniProt Q1ED39 (Q1ED39 whole entry, looked up): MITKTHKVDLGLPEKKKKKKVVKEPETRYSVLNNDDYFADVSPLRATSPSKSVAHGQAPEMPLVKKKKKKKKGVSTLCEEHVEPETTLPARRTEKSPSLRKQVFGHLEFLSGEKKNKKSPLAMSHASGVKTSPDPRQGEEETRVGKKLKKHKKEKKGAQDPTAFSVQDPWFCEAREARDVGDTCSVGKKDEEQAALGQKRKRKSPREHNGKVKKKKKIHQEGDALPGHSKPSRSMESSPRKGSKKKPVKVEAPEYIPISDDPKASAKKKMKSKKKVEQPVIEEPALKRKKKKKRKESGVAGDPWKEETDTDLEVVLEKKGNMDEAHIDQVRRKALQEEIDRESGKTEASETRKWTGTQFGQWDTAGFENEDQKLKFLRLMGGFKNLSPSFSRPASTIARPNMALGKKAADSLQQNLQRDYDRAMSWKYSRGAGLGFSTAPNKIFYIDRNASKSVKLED
inactive: nilotinib -0.09 | [1] 0.055 | dasatinib -0.028 | [2] -0.095 | [3] -0.001 | quisinostat -0.169 | tipifarnib -0.01 | [4] 0.007 | [5] 0.048 | [6] -0.062 | [7] 0.019 | vorinostat 0.063 | silmitasertib 0.005 | [8] 0.03 | entospletinib -0.035

MPI (UniProt P34949)
Chain of UniProt P34949 (P34949 whole entry, looked up): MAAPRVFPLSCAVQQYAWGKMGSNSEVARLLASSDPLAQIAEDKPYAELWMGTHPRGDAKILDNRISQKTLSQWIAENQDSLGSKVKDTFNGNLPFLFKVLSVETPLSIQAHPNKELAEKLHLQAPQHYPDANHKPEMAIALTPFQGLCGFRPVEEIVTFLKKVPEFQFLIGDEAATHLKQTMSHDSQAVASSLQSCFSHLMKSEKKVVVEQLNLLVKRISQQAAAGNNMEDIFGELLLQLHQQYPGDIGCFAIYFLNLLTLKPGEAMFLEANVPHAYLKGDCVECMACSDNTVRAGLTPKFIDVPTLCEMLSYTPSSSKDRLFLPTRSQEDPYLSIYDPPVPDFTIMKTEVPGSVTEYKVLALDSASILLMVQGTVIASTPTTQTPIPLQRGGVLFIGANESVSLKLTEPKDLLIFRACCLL
inactive: nilotinib 0.002 | [1] -0.02 | dasatinib -0.035 | [2] 0.019 | [3] -0.022 | quisinostat -0.025 | tipifarnib 0.009 | [4] 0.029 | [5] 0.016 | [6] -0.026 | [7] 0.013 | vorinostat 0.049 | silmitasertib -0.047 | [8] -0.007 | entospletinib -0.017

KIF11 (UniProt P52732)
inactive: nilotinib -0.016 | [1] 0.003 | dasatinib -0.021 | [2] -0.018 | [3] 0.034 | quisinostat -0.022 | tipifarnib -0.007 | [4] 0.006 | [5] 0 | [6] 0 | [7] -0.013 | silmitasertib 0.016 | [8] -0.033 | entospletinib 0.001
active: vorinostat -0.252

MBOAT2 (UniProt Q6ZWT7)
inactive: nilotinib -0.006 | [1] -0.095 | dasatinib -0.178 | [2] 0.024 | [3] -0.027 | quisinostat -0.042 | tipifarnib 0.12 | [4] 0.011 | [5] 0.03 | [6] -0.012 | [7] -0.017 | vorinostat 0.13 | silmitasertib 0.024 | [8] 0.005 | entospletinib -0.092
